High-throughput results: PubChem BioAssay, National Center for Advancing Translational Sciences (NCATS)
Sampled rows, rich in hits. Any-hit rate of the full collection: about 5.7%.
KB-3-1 tox: kills parental KB-3-1 adenocarcinoma cells. KB-3-1 viability, CellTiter-Glo ATP luminescence, 72 h. Potency, µM (top dose mostly 46.1 µM), usual class: cytotoxic. actives 1.4% (n = 400,000). AID 1347075; note: nearly all actives have a fitted effect of over 60% in size
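Using CellTiter-Glo luminescence, growth of non-resistant KB-3-1 adenocarcinoma cells is assessed 72 h after pin-tool compound addition at 37 °C. Normalized responses across the concentration series yield fitted curves.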
HT1080 IDH1KD tx: kills HT-1080 cells with IDH1 knockdown; HT-1080 IDH1 knockdown viability, ATP luminescence, 48 h; actives 2% (n = 360,000); Potency, µM (top dose mostly 46.1 µM), usual class: cytotoxic
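IDH1KD HT-1080 cells, 750/well, RPMI + 5% FBS; compound pinned after 2 h settling; 48 h, 37 °C; CellTiter-Glo luminescence; % activity normalised to DMSO and no-cell wells; curves fitted, classed by r2 and efficacy.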
KB-V1 MDR tox: kills drug-selected multidrug resistant KB-V1 cells | Potency, µM (titrated, usually from 46.1 µM), actives largely listed as cytotoxic | KB-V1 MDR cells viability, CellTiter-Glo, 72 h | actives 3.4% (n = 400,000) | AID 1347076; note: nearly all actives have a fitted effect of over 60% in size
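KB-V1, DMEM (no phenol red) + 10% FBS; cpd pin-transferred, titration series; 72 h, 37 degrees C; CellTiter-Glo, luminescence. Data normalized, curve-fit.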
HT1080NT lethal: kills 2HG-producing HT-1080-NT fibrosarcoma cells. actives 1.6% (n = 360,000). Potency, µM (highest dose often 46.1 µM), hits mostly cytotoxic. HT-1080-NT fibrosarcoma viability, CellTiter-Glo ATP luminescence, 48 h;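 note: NT is the 2HG producing partner of a matched IDH1 knockdown line; nearly all actives have a fitted effect of over 55% in size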
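Compounds were tested in concentration-response format on HT-1080-NT cells for 48 hours at 37 degrees C. Cell viability came from CellTiter-Glo luminescence; curves were classified by r2, response magnitude and activity.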
A number is an active result; - = inactive; ? = inconclusive; . = not tested or not shown; ! = not active in a repeat. Calls come from the whole dose curve; as a rule, active = well fitted curve in the direction sought with a large enough effect; inconclusive = small, poorly fitted or top-dose-only effect, or another doubt; inactive = no such curve, though single readings can be large; an effect the other way counts as inactive or inconclusive.

SMILES | KB-3-1 tox | HT1080 IDH1KD tx | KB-V1 MDR tox | HT1080NT lethal
CCOC(=O)C1=CCN(S(=O)(=O)c2ccc(F)cc2)C1c1cccc(Cl)c1 (configuration not stated) | ? | - | 8.2µM | -
CC(C)(C)c1cc(C(=O)Nc2ccccc2)ccn1 | - | - | 20.6µM | -
Cc1ccc(CNC(=O)C(C)n2c(=O)cc(-c3ccccc3)c3c(C)nn(C)c32)cc1 (configuration not stated) | - | . | - | .
Cc1ccc(S(=O)(=O)N2CCN(CC(=O)Nc3ccc4c(c3)CCC4)CC2)cc1C | ? | - | 2.9µM | -
CCOC(=O)c1c(NC(=O)C(Sc2ccccc2)c2ccccc2)sc(C(=O)N(C)C)c1C (configuration not stated) | ? | ? | 2.9µM | -
COc1ccc(NC(C)C(=O)Nc2ccc(C#N)cc2)cc1Cl (configuration not stated) | - | ? | 21µM | ?
c1ccc(CN2CCN(CCOCCOc3ccc4c(c3)CCC4)CC2)cc1 | ? | ? | ? | 16µM
CC(=O)NC(c1ccco1)c1cc(Cl)c2cccnc2c1O (configuration not stated) | - | . | - | .
NS(=O)(=O)c1ccc(CCNC(=O)c2nc(SCc3ccccc3F)ncc2Cl)cc1 | - | . | - | .
Cc1[nH]c(N=Nc2ccccc2)nc1N=Nc1ccccc1 | 18µM | ? | ? | -
COc1cc(/C=N/n2cnc3scc(-c4cccs4)c3c2=O)cc(OC)c1OC | 4.61µM | ? | ? | ?
CN1CCN(C2Cc3ccc(F)cc3Sc3cc(F)c(Cl)cc32)CC1 (configuration not stated) | ? | ? | - | 25.9µM
Cc1[nH]c2ccc(Br)cc2c1CCNC(=O)c1cc2ccccc2oc1=O | - | . | - | .
COc1ccc(N(C(=O)c2ccncc2)S(=O)(=O)c2ccc(Cl)cc2)cc1 | - | - | - | -
COc1cccc(CNC23CC4CC(CC(C4)C2)C3)c1OCc1ccccc1 | ? | - | 20.6µM | -
O=C(NCC(c1cccs1)N1CCOCC1)c1ccccc1NS(=O)(=O)c1ccc(Cl)cc1 (configuration not stated) | ? | - | 12µM | ?
Cc1ccc(-c2cc(-c3ccccc3[N+](=O)[O-])[nH]n2)c(O)c1 | - | ? | - | -
CCOc1ccc(NC(=O)Cn2ccn3nc(-c4ccc(OC)c(OC)c4)cc3c2=O)cc1 | - | . | - | .
CC(=O)N1N=C(c2ccccc2)CC1c1cn(C)c2ccccc12 (configuration not stated) | - | - | 23µM | -
COc1ccccc1C(=O)Nc1ccccc1OCc1cc(=O)n2cc(C)sc2n1 | - | . | - | .
COc1cc2nc(NC3CCN(Cc4ccccc4)CC3)nc(N3CCCN(C)CC3)c2cc1OC | . | 2.8µM | . | 6.3µM
CCCCc1c(-c2ccccc2OC)ncn1CCc1cccc(OC)c1 | ? | 16µM | 12µM | 18µM
CCOC(=O)c1c(CN2CCN(CCO)CC2)n(-c2ccccc2)c2cc(Br)c(O)cc12 | - | 23µM | - | ?
COC(=O)c1ccc(C2CC(=O)Nc3c2c(C)nn3-c2nc(C)cc(C)n2)cc1 (configuration not stated) | - | . | - | .
COc1cccc(NC(=O)C2CC(=O)N(c3ccc(Br)cc3)C2)c1 (configuration not stated) | - | . | - | .
SMILES | KB-3-1 tox | HT1080 IDH1KD tx | KB-V1 MDR tox | HT1080NT lethal
O=C(Nc1cccc(C(=O)N2CCCc3ccccc32)c1)c1ccccc1 | ? | 23µM | 21µM | ?
CC(NC(=O)C1(S(=O)(=O)c2ccc(Cl)cc2)CC1)c1ccccc1 (configuration not stated) | - | - | 21µM | -
CO[C@H]1CN(C)C(=O)c2cc(NS(=O)(=O)c3ccccc3)ccc2OC[C@@H](C)N(Cc2ccccn2)C[C@@H]1C | - | - | - | -
Cc1c(C(=O)NCc2ccc(Cl)c(Cl)c2)sc(=O)n1Cc1cccc(F)c1 | - | ? | ? | ?
CC1=NNC(=O)/C1=C\c1cn(-c2ccccc2)nc1-c1cccs1 | - | 8.2µM | - | 8.2µM
CCSc1nnc(NC(=O)c2ccc(C)o2)s1 | - | - | 18.4µM | -
C[C@H](NC(=O)c1ccco1)C(=O)Nc1nc(-c2ccccn2)cs1 | - | - | 4.11µM | -
COc1ccc(CC(N)c2csc(NC(=O)Nc3ccc(OC)cc3)n2)cc1 (configuration not stated) | ? | ? | - | 23.1µM
CSc1nc(C)c2c(n1)N(c1ccc(C(C)C)cc1)CC2 | - | - | 8.2µM | -
COc1ccc(OCCn2c(NC(=O)c3ccco3)nc3ccccc32)cc1 | - | ? | - | ?
CN1CCN(C(CNC(=O)C(=O)Nc2ccccc2)c2ccc3c(c2)OCO3)CC1 (configuration not stated) | - | . | - | .
O=C(Cc1ccccc1)Nc1ccc(Cl)cn1 | - | - | - | -
Nc1c(Cl)ncnc1N/N=C/c1ccccn1 | 8.2µM | ? | - | ?
CCOc1cc(S(=O)(=O)NC2CC2)c(OCC)cc1-n1cnnn1 | - | - | 14.6µM | -
O=C(NCc1cccs1)c1cc(-c2cccs2)on1 | - | - | - | -
CCS(=O)(=O)c1ccc(OC)c(N=Nc2ccc(O)c3ncccc23)c1 | ? | 8.2µM | ? | ?
CC(C)Oc1ccc(CNC(=O)CCCN2C(=O)c3cccnc3Oc3ccc(Cl)cc32)cc1 | - | . | - | .
O=C(CCl)Nc1cccc(S(=O)(=O)NC2=NCCCCC2)c1 | ? | ? | ? | 3.7µM
COCCNc1oc(-c2ccc(C)cc2)nc1C#N | - | - | 23µM | -
CC#CC#Cc1cccc(=O)o1 | - | 21µM | ? | ?
COc1ccc(C2=NN(C(=O)c3ccncc3)C(c3ccccc3O)C2)cc1 (configuration not stated) | - | - | - | -
CCc1ccc2nc(N(CCCN(C)C)C(=O)c3ccc(S(=O)(=O)N4CCc5ccccc5C4)cc3)sc2c1 | - | 13µM | - | ?
Oc1ccc(Nc2nc(-c3ccccc3)nc3ccccc23)cc1 | - | ? | - | ?
CC(=O)OCn1ncc(N2CCOCC2)c(Br)c1=O | - | - | - | -
COc1cc(-c2cnc3c(NC=O)cc(-c4cccc(NC(C)=O)c4)cn23)cc(OC)c1OC | 0.366µM | ? | - | ?
Cc1cc(C)c2ccc3c(C)c(C)nc3c2[nH]1 | ? | ? | 16µM | ?
Cc1ccc2nc(C)c3c(c2c1)N(c1ccc(F)cc1)CC3 | ? | 15µM | ? | 21µM
COc1cccc(C(=O)Oc2ccccc2/C=C\C(=O)c2cc3ccccc3o2)c1 | ? | 21µM | - | 18µM
CCn1c(Cc2ccccc2)nnc1SCC(=O)Nc1ccc(OC)cc1 | - | - | - | -
Cc1ccc(CNC(=O)c2cc3c(=O)n4cccc(C)c4nc3s2)cc1 | - | . | - | .
